An excerpt weighted towards active compounds, which were near 28% of everything screened.
CD11b adhes enh – enhancers of CD11b/CD18 adhesion to fibrinogen, primary screen, K562 cells, luminescence; Integrin beta-2 (Homo sapiens) + Integrin alpha-M (Homo sapiens), P05107+P11215; ATPlite luminescence; activation, % at 10 µM; 0.07% of 93,000 active; AID 1499, 2009;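 active = 10 µM primary screen giving 50% or more activity, confirmed by 40% or more on retest at that dose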
Target sequence (P05107 whole entry, looked up, other chains not shown): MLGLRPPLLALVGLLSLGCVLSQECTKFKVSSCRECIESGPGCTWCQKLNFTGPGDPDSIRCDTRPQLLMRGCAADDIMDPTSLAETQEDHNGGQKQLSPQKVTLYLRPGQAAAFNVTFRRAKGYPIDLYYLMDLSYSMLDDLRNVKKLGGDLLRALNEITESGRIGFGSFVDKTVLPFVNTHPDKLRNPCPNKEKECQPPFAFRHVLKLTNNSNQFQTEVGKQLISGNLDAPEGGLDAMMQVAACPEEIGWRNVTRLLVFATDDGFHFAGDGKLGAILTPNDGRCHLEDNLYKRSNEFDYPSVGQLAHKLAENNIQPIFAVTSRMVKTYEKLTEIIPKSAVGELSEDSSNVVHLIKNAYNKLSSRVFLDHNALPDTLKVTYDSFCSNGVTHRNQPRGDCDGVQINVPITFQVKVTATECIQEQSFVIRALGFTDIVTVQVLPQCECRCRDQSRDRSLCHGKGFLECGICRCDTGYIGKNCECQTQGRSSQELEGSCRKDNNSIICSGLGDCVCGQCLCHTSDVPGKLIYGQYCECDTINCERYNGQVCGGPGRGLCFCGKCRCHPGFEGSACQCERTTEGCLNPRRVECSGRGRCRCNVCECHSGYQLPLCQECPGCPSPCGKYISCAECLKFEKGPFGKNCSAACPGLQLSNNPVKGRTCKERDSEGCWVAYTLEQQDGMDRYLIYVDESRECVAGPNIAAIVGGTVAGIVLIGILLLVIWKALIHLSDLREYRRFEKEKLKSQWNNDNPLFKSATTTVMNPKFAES
Mac1 fbg inh – inhibitors of CD11b/CD18 adhesion to fibrinogen, primary screen, K562 cells, luminescence; Integrin beta-2 (Homo sapiens) + Integrin alpha-M (Homo sapiens), P05107+P11215; ATPlite luminescence; Mn2+ added to activate the integrin; inhibition, % at 10 µM; 0.54% of 93,000 active;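 active = primary inhibition of 50% or more at 10 µM, then 40% or more on retest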
CYP2C19 act – human CYP2C19 activators, primary screen, biochemical, luminescence. Cytochrome P450 2C19 (Homo sapiens), P33261. recombinant CYP2C19, luciferin-H EGE luminescence; active compounds read high; 0 = fully inhibited enzyme, 1 = untreated enzyme. activation factor at 5 µM. 96,000 tested, under 10 active. AID 1025, 2008;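 active = activation factor of at least 2 at 5 µM in the primary screen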;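 note: 0 = wells with 2.5 mM tranylcypromine and 1 = vehicle-only wells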
CYP2C9 inhib – blockers of cytochrome P450 2C9 activity – biochemical, luminescence, ADME assay, primary screen. P11712. CYP2C9 Supersomes, luciferin-H conversion. inhibition, % at 5 µM. 20% of 96,000 active. AID 777, 2007;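 active = blocking of liver enzyme CYP2C9 beyond about 50% at 5 µM, limit read from the data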
CYP2C19 inhib – blockers of cytochrome P450 2C19 activity – biochemical, luminescence, ADME assay, primary screen | CYP2C19 Supersomes, luciferin-H EGE luminescence, 30 min | AID 778, 2007 | 21% of 96,000 active | inhibition, % at 5 µM;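 active = CYP2C19 inhibition above a set limit at 5 µM in the primary screen, cut at about 50% in these data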;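 note: plate controls were negative control wells for no effect and 2.5 mM tranylcypromine positive control for full effect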
CYP2C9 act – human CYP2C9 activators, primary screen, biochemical, luminescence; Cytochrome P450 2C9 (Homo sapiens), P11712; recombinant CYP2C9, luciferin-H conversion; active compounds read high; factor 1 = untreated enzyme, 0 = blocked; activation factor at 5 µM; 1.4% of 96,000 active;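 active = activation factor of 2 or more for CYP2C9 at a 5 µM dose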;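 note: 0 = sulfaphenazole-blocked wells and 1 = vehicle-only wells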
An asterisk follows results filed as active; nt = no result shown.

SMILES	CD11b adhes enh	Mac1 fbg inh	CYP2C19 act	CYP2C9 inhib	CYP2C19 inhib	CYP2C9 act
CCSc1nnc(NC(=O)CSc2nc(C)cc(C)n2)s1	-3.1	4.1	0.4	38.9	60.9*	0.6
CCOC(=O)c1ccc(NC(=O)C(CC)(CC)C(=O)OCC)cc1	2.8	-12.3	0.2	64.7*	76.9*	0.4
O=C(CN(Cc1ccccc1)S(=O)(=O)c1ccccc1)N/N=C/c1ccccc1[N+](=O)[O-]	0.9	-11.9	0.6	65.1*	42.3	0.3
CS(=O)(=O)N(CC(=O)N1CCC(C(N)=O)CC1)c1ccc(Cl)c(C(F)(F)F)c1	2.5	1.6	1.1	-4.5	-5.3	1
O=C(CSc1nnc([C@@H]2CCCN2)o1)c1ccc(Cl)cc1	-3.9	-7.6	0	30.5	97.7*	0.7
O=C(/C=C/c1ccc(Cl)cc1Cl)NCCN1CCOCC1	3.1	-9.7	0.9	-15.6	9.2	1.2
Cc1ccc(CN(c2ccc(C(=O)N3CCc4ccccc4C3)cc2)S(C)(=O)=O)cc1	-3.3	3.8	0.5	84.3*	49.2	0.2
CCOC(=O)CCc1c(C)c2ccc(OCC(=O)N(CC)CC)c(C)c2oc1=O	1.5	-20.3	0.7	50.8*	33.6	0.5
Cc1cc(Cl)c(S(=O)(=O)N2CCSCC2)cc1OCC(=O)NC1CCCCC1	0.1	1.8	0.3	56.7*	66.4*	0.4
COC(=O)C1=C(N)Oc2cc(C)n(C)c(=O)c2C1c1ccc(Cl)c(Cl)c1 (stereo unspecified)	0.6	-9.2	1.1	31.9	-8.0	0.7
CCCCCN=Cc1c(C)[nH]n(-c2nc3ccccc3s2)c1=O	3.9	14.2	0.5	72.7*	52.6*	0.3
CC(=O)Nc1nc(CCC(C)C)cc2c1c(=O)oc1ccccc12	0.8	-22.0	0.9	15.5	14.2	0.8
O=C(Cn1c(-c2cncs2)nc2ccccc21)NCc1ccccc1	-1.3	-12.5	0.2	22.5	80.2*	0.8
CCCCNC(=O)CCn1c(=O)c2ccccc2n(CC(=O)N2CC(C)CC(C)C2)c1=O (stereo unspecified)	8.0	-29.4	0.6	95.2*	39.4	0
Cn1nc(C(F)(F)F)c(C(=O)Nc2ccc(F)cc2F)c1Sc1cccc(Cl)c1	nt	nt	0.5	36.0	53.5*	0.6
O=C(N/N=C/c1ccco1)C1CC1(c1ccccc1)c1ccccc1 (stereo unspecified)	-0.9	-2.4	nt	nt	nt	nt
CC(O)C1CCC2C3CC[C@H]4CC(O)CCC4(C)C3CC3(OCCO3)C12C (stereo partly specified)	-5.1	-2.0	0.9	3.3	11.8	1
CCOC(=O)c1cnn(-c2ccccc2)c1NC(=O)c1ccc(C)cc1	-0.5	-1.1	0.7	25.3	27.4	0.7
CCOC(=O)CNC(=O)CSc1nc(N(C)C)nc(N2CCOCC2)n1	-2.4	-6.1	0.2	22.1	83.5*	0.8
CCOC(=O)/C(C#N)=C1/C=CN(Cc2ccccc2)C=N1	-2.1	-8.0	0.3	57.3*	68.1*	0.4
O=C(Cn1cc2c(n1)CCCCC2)NCc1ccccn1	0.7	-4.5	0.6	-16.3	38.9	1.2
CCCCCCn1c(SCC(=O)c2c(N)n(C)c(=O)n(C)c2=O)nc2ccccc21	1.6	12.8	0.8	74.6*	22.1	0.3
O=C1c2ccccc2C(Nc2cccc(C(F)(F)F)c2)N1Cc1ccco1 (stereo unspecified)	-3.0	39.9	0.3	60.0*	67.9*	0.4
CCNC(=S)NNC(=O)c1cc(C)nc2ccccc12	1.5	7.0	nt	nt	nt	nt
C=CCOc1ccc(CNc2nn[nH]n2)cc1	-1.2	6.9	0.5	16.3	46.6	0.8
SMILES	CD11b adhes enh	Mac1 fbg inh	CYP2C19 act	CYP2C9 inhib	CYP2C19 inhib	CYP2C9 act
CN(C)C(=O)c1ccccc1Sc1ccc(Cl)cc1Cl	0.1	57.5	0.1	57.7*	94.9*	0.4
Cc1nn(-c2ccccc2)c(Cl)c1C1C(C#N)=C(N)Oc2n[nH]c(C)c21 (stereo unspecified)	3.0	-0.1	0.2	77.6*	83.1*	0.2
COc1ccc(C2C(C(=O)NCCN(C)C)c3ccccc3C(=O)N2C)cc1OC (stereo unspecified)	-2.8	-3.0	1.2	-12.0	-20.6	1.1
CS(=O)(=O)N(Cc1ccccc1)c1ccc(C(=O)N2CCOCC2)cc1	-2.3	-15.9	0.9	27.3	8.1	0.7
O=C1CC(c2ccc3c(c2)OCO3)Sc2nc3ccccc3n21 (stereo unspecified)	-3.1	20.3	0.4	64.3*	60.0*	0.4
COc1cc2cc(C)c(SCC(=O)N3CCOCC3)nc2cc1OC	0.5	-6.9	0.8	37.1	15.5	0.6
CCCCCn1c(CN2CCN(c3cc(Cl)ccc3C)CC2)nc2c1c(=O)[nH]c(=O)n2C	-3.4	30.1	0.9	24.4	14.9	0.8
COc1ccc(CCNC(=O)c2c(-c3ccccc3Cl)noc2C)cc1	1.7	-9.6	0.2	67.6*	79.8*	0.3
CC(=O)Nc1ccc(S(=O)(=O)Nc2ccc(S(=O)(=O)N3CCCCCC3)cc2)cc1	2.1	3.4	0.9	81.5*	13.7	0.2
CSc1ccc(S(=O)(=O)Nc2ccc(S(=O)(=O)Nc3ccc(C)cc3)cc2)cc1	4.3	18.5	0.1	100.3*	94.8*	0
Cc1ccc(C(C)C)c(OCCNC(=S)Nc2cccc3ccccc23)c1	-9.7	18.5	0.1	84.0*	85.1*	0.2
NC(=O)c1ccsc1NC(=O)C1CCCN1S(=O)(=O)c1ccc(Cl)cc1 (stereo unspecified)	-0.8	9.5	0.4	77.9*	60.9*	0.2
O=C(Cc1csc(Nc2nc(=S)[nH]c3ccccc23)n1)NCc1cccc(Cl)c1	nt	nt	0.7	82.8*	31.3	0.2
Cc1cc(C)cc(OCC(=O)OCC(=O)c2c(N)n(C)c(=O)n(C)c2=O)c1	-2.4	-4.6	0.7	-1.4	29.7	1
CCOc1ccc(NC(=O)C2CCC(N3C(=O)C4CC=CCC4C3=O)CC2)cc1 (stereo unspecified)	0.5	-10.7	0.5	52.3*	52.2*	0.5
COc1ccc(Cn2nnnc2C(c2ccc(F)cc2)N2CCN(C3CCCC3)CC2)cc1 (stereo unspecified)	1.0	8.8	0.1	35.9	88.2*	0.6
COc1cc(Cl)c(C)cc1NC(=O)COc1cc(C)nc(C(C)C)n1	-2.8	-7.3	0.5	50.9*	48.5	0.5
CCc1ccc(NC(=O)N(CCN2CCOCC2)Cc2ccc3c(c2)CCCN3CC)cc1	0.3	-1.7	0.7	24.4	27.5	0.8
CC(C)CC(OC(=O)c1cccs1)C(=O)NCc1cccs1 (stereo unspecified)	-4.3	1.1	0	92.2*	95.3*	0.1
CC1CN(c2oc(Cc3cccc4ccccc34)nc2C#N)CC(C)O1 (stereo unspecified)	1.2	-5.7	0.4	59.7*	64.2*	0.4

From PubChem BioAssay
